Results published in PubChem BioAssay (NCI).
“And” between values parts separate entries of the source, which are not always exact repeats. Equal values may be shown once. About 79,000 compounds went through this panel and 15% of them were active in at least one assay; those are over-represented in the sample as a whole. Some structures have more than one record in an assay (separate samples or runs), and their calls can disagree. The source made the active and inactive calls. Cut-off read from the data, not from the text of the source: active = growth inhibition above about 70%; inactive = the rest.

Columns and labels:
[1] = NCI Yeast Anticancer Drug Screen. Data for the rad50 strain (AID 155);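 note: 0% = growth of vehicle-only cultures of the same strain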; conditions: S. cerevisiae rad50 strain growth inhibition, stronger effect = higher value
Method in brief: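 Cells are treated with compound, grown, and their growth is then scored against vehicle-only cultures of the same repair-deficient yeast strain.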

[2] = NCI Yeast Anticancer Drug Screen. Data for the mec2-1 strain (AID 157); conditions: S. cerevisiae mec2-1 strain, stronger effect = higher value
Method in brief: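 mec2-1 yeast strain, carrying an alteration in DNA damage repair or cell cycle control, was exposed to compounds; growth inhibition was measured relative to vehicle-treated controls.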

[3] = NCI Yeast Anticancer Drug Screen. Data for the sgs1 mgt1 strain (AID 161);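 note: 0% = growth of cultures given vehicle only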; conditions: S. cerevisiae sgs1 mgt1 strain, stronger effect = higher value
Method in brief: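 This yeast growth screen uses a strain with defined DNA-repair lesions; compound-treated growth is compared with vehicle-treated growth.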

[4] = NCI Yeast Anticancer Drug Screen. Data for the cln2 rad14 strain (AID 165);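 note: 0% = growth equal to vehicle treated cultures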; conditions: S. cerevisiae cln2 rad14 strain, stronger effect = higher value
Method in brief: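 Yeast carrying cln2 and rad14 alterations (cell cycle control and DNA damage repair) were exposed to compounds. Growth inhibition was measured against vehicle-treated controls.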

[5] = NCI Yeast Anticancer Drug Screen. Data for the bub3 strain (AID 167); conditions: S. cerevisiae bub3 mutant strain, stronger effect = higher value
Method in brief: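 Part of a panel of yeast mutants defective in DNA damage repair or cell cycle regulation. Each strain is grown with compound, and inhibition is calculated relative to solvent-treated cultures.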

[6] = NCI Yeast Anticancer Drug Screen. Data for the mlh1 rad18 strain (AID 175); conditions: S. cerevisiae mlh1 rad18 strain growth inhibition, stronger effect = higher value
Method in brief: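 Growth inhibition of the yeast strain was measured after compound exposure and expressed relative to vehicle-treated controls. The strain carries defined defects in DNA damage repair.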

[7] = at 5.0 µM (retest, dose inferred, filed as 0.5)
[8] = at 50.0 µM (retest, dose inferred, filed as 5.0)

Measured: growth inhibition

NNc1nc2ccccc2s1
4.4% (inactive) and 72.5% (active): [3]; at 50.0 µM
-7.35% (inactive) and 88.2% (active): [6]; at 50.0 µM
9.15% (inactive) and 89.6% (active): [5]; at 50.0 µM
inactive: [1]; [7] 14% | [1]; [8] 34% | [1]; at 50.0 µM 1.3% and 47.8% | [2]; [7] 10% | [2]; [8] 32% | [2]; at 50.0 µM -37% and 42.6% | [3]; [7] 2% | [3]; [8] 38% | [4]; [7] 8% | [4]; [8] 3% | [4]; at 50.0 µM 0.55% and 8.6% | [5]; [7] 19% | [5]; [8] 45% | [6]; [7] 37% | [6]; [8] 64%

Cc1cc2c(c(Br)c1O)Oc1c(cc(C)c(O)c1Br)C21OC(=O)c2ccccc21
inactive: [1]; [7] 52% | [2]; [7] 42% | [3]; [7] 55% | [4]; [7] 36% | [5]; [7] 52%
active: [1]; [8] 98% | [1]; at 50.0 µM 90.7% | [2]; [8] 99% | [2]; at 50.0 µM 93% | [3]; [8] 99% | [3]; at 50.0 µM 92.6% | [4]; [8] 98% | [4]; at 50.0 µM 92.5% | [5]; [8] 99% | [5]; at 50.0 µM 91% | [6]; [7] 77% | [6]; [8] 98% | [6]; at 50.0 µM 90%

Nc1ncnc(N)c1N=O
inactive: [1]; [7] -19% | [1]; [8] 1% | [1]; at 50.0 µM 39% and 21.6% | [2]; [7] -13% | [2]; [8] -3% | [2]; at 50.0 µM 32.5% and 4.05% | [3]; [7] 5% | [3]; [8] 3% | [3]; at 50.0 µM 67.5% and 35.1% | [4]; [7] 11% | [4]; [8] 28% | [4]; at 50.0 µM 39.3% and 31.2% | [5]; [7] -2% | [5]; [8] 54% | [5]; at 50.0 µM 62.6% and 53.2% | [6]; [7] -3% | [6]; [8] 15% | [6]; at 50.0 µM 34.5% and 26.6%

C[C@H]1CC[C@H]([C@@H](C)[C@H]2[C@@H](O)C[C@H]3[C@@H]4CC[C@H]5C[C@@H](O)CC[C@]5(C)[C@H]4CC[C@]23C)NC1
active: [1]; [8] 94% and 96% | [1]; at 50.0 µM 91.3% and 88.7% | [2]; [8] 98% and 99% | [2]; at 50.0 µM 91.8% and 85.7% | [3]; [8] 98% and 94% | [3]; at 50.0 µM 92.5% and 85.7% | [4]; at 50.0 µM 91% and 88.3% | [5]; [8] 98% and 92% | [5]; at 50.0 µM 92.1% and 89.3% | [6]; [8] 97% and 98% | [6]; at 50.0 µM 84.5% and 89.2%
97% (active) and 60% (inactive): [4]; [8]
inactive: [1]; [7] 32% and 5% | [2]; [7] 19% and 2% | [3]; [7] 23% and 4% | [4]; [7] 23% and 1% | [5]; [7] 24% and 0% | [6]; [7] 28% and -4%

C1=C(CN2CCCCC2)COc2ccccc21
inactive: [1]; [7] 9% | [1]; [8] 30% | [1]; at 50.0 µM 51.4% | [2]; [7] 1% | [2]; [8] 45% | [2]; at 50.0 µM 22.9% | [3]; [7] -7% | [3]; [8] 61% | [3]; at 50.0 µM 46.5% | [4]; [7] 0% | [4]; [8] 28% | [4]; at 50.0 µM 65% | [5]; [7] 6% | [5]; [8] 44% | [5]; at 50.0 µM 59.8% | [6]; [7] 20% | [6]; [8] 54%
active: [6]; at 50.0 µM 76.7%

CC(C)C1=C(O)C2=C(C(=O)C1=O)C1(C)CCCC(C)(C)C1CC2O (configuration not stated)
83.1% (active) and 21.6% (inactive): [6]; at 50.0 µM
inactive: [1]; [7] 42% | [1]; at 50.0 µM 36.9% and 14.3% | [2]; [7] 55% | [2]; at 50.0 µM 22.1% and -9.35% | [3]; [7] 48% | [3]; at 50.0 µM 45% and 39.5% | [4]; [7] 46% | [4]; at 50.0 µM 32.4% and 6.45% | [5]; at 50.0 µM 56.6% and 17.4% | [6]; [7] 56%
active: [1]; [8] 98% | [2]; [8] 98% | [3]; [8] 98% | [4]; [8] 98% | [5]; [7] 75% | [5]; [8] 97% | [6]; [8] 98%

OC1CCC(O)CC1 (configuration not stated)
inactive: [1]; [7] -1% | [1]; [8] 42% | [2]; [7] -3% | [2]; [8] 3% | [2]; at 50.0 µM 20.2% and -13.1% | [3]; [7] 0% | [3]; [8] 5% | [4]; [7] 2% | [4]; [8] -3% | [4]; at 50.0 µM 8.65% and -1.45% | [5]; [7] 0% | [5]; [8] 4% | [5]; at 50.0 µM 11% and -1.95% | [6]; [7] 0% | [6]; [8] 10% | [6]; at 50.0 µM 67.3% and 22%
70.2% (active) and -6.75% (inactive): [3]; at 50.0 µM
73.8% (active) and 21.8% (inactive): [1]; at 50.0 µM

CCCn1cnc2c(SCc3ccc(Cl)cc3)nc(N)nc21
active: [1]; at 50.0 µM 96.9% | [2]; at 50.0 µM 97.5% | [3]; at 50.0 µM 96.2% | [4]; at 50.0 µM 92.8% | [5]; at 50.0 µM 97% | [6]; at 50.0 µM 98%
inactive: [1]; [7] -7% | [1]; [8] 21% | [2]; [7] -5% | [2]; [8] -10% | [3]; [7] -3% | [3]; [8] 16% | [4]; [7] -32% | [4]; [8] -64% | [5]; [7] -20% | [5]; [8] 7% | [6]; [7] -6% | [6]; [8] 36%

O=C1c2cccc(O)c2C(=O)c2cccc(O)c21
inactive: [1]; [7] 6% | [1]; [8] 17% | [1]; at 50.0 µM 20.7% and 33.4% | [2]; [7] 9% | [2]; [8] 17% | [2]; at 50.0 µM 12.1% and 22.7% | [3]; [7] 0% | [3]; [8] 7% | [4]; [7] 4% | [4]; [8] 24% | [4]; at 50.0 µM 12.4% and -23.5% | [5]; [7] 4% | [5]; [8] 1% | [5]; at 50.0 µM 6% and 30.1% | [6]; [7] 7% | [6]; [8] 39%
18.1% (inactive) and 82.8% (active): [3]; at 50.0 µM
6.5% (inactive) and 76.8% (active): [6]; at 50.0 µM

CC1CP(c2ccccc2)(c2ccccc2)(c2ccccc2)OC1(C(=O)c1ccccc1)c1ccccc1 (configuration not stated)
inactive: [1]; [7] -1% | [1]; [8] 9% | [2]; [7] 8% | [2]; [8] 7% | [3]; [7] -21% | [3]; [8] -1% | [4]; [7] -9% | [4]; [8] 2% | [5]; [7] -1% | [5]; [8] 11% | [6]; [7] -15% | [6]; [8] 29%
active: [1]; at 50.0 µM 93.9% | [2]; at 50.0 µM 99.3% | [3]; at 50.0 µM 99.3% | [4]; at 50.0 µM 98.9% | [5]; at 50.0 µM 98.8% | [6]; at 50.0 µM 99.2%

CC(NC(=O)/C(C#N)=C/c1ccc2[nH]ccc2c1)c1ccccc1 (configuration not stated)
active: [1]; [8] 94% | [1]; at 50.0 µM 86.2% | [2]; [8] 95% | [2]; at 50.0 µM 90% | [3]; [8] 93% | [3]; at 50.0 µM 88.8% | [4]; [8] 91% | [4]; at 50.0 µM 86.5% | [5]; [8] 94% | [5]; at 50.0 µM 86.2% | [6]; [8] 96% | [6]; at 50.0 µM 86.3%
inactive: [1]; [7] 0% | [2]; [7] 1% | [3]; [7] 16% | [4]; [7] 7% | [5]; [7] 3% | [6]; [7] -5%

CCCCCCCCCCCCN1C(=O)[N+](C)(C)N=C1[O-]
inactive: [1]; [7] 6% | [1]; [8] 41% | [2]; [7] 4% | [2]; [8] 49% | [3]; [7] 7% | [3]; [8] 60% | [4]; [7] -4% | [4]; [8] 21% | [5]; [7] 4% | [5]; [8] 34% | [6]; [7] 4% | [6]; [8] 49%
active: [1]; at 50.0 µM 98.7% | [2]; at 50.0 µM 99.3% | [3]; at 50.0 µM 99.1% | [4]; at 50.0 µM 97.5% | [5]; at 50.0 µM 98.9% | [6]; at 50.0 µM 99.1%

NC(CCCCNC(=O)c1ccccc1)C(=O)O (configuration not stated)
91.9% (active) and -28.2% (inactive): [4]; at 50.0 µM
inactive: [1]; [7] -1% | [1]; [8] 4% | [1]; at 50.0 µM 17.2% and -18.6% | [2]; [7] 3% | [2]; [8] 2% | [2]; at 50.0 µM 5.85% and -22.1% | [3]; [7] 0% | [3]; [8] -3% | [3]; at 50.0 µM 0.1% and -35.4% | [4]; [7] 3% | [4]; [8] 4% | [5]; [7] 17% | [5]; [8] -2% | [5]; at 50.0 µM -5% and -23.4% | [6]; [7] -3% | [6]; [8] -3% | [6]; at 50.0 µM -1.1% and -21.9%

CC(C)Oc1ccc(Nc2ccccc2)cc1
inactive: [1]; [7] -2% | [1]; [8] 61% | [1]; at 50.0 µM -1.65% and 37% | [2]; [7] -9% | [2]; [8] 15% | [2]; at 50.0 µM -2.9% and 50.2% | [3]; [7] -1% | [3]; [8] 43% | [3]; at 50.0 µM -8.3% and 56.8% | [4]; [7] 0% | [4]; [8] -18% | [4]; at 50.0 µM -21.6% and 36.1% | [5]; [7] 42% | [5]; [8] 62% | [5]; at 50.0 µM -16.4% and 33.5% | [6]; [7] -4% | [6]; [8] 20% | [6]; at 50.0 µM -9.65% and 40.1%
